PubChem BioAssay (Tox21)
Inconclusive results are not listed. The source holds several records for some structures; these can differ, active in one and inactive in another. Activity calls are given as the source filed them. Unless noted, calls follow the shape of the dose curve; as a rule, active = well fitted curve in the direction sought with a large enough effect in the repeat runs; inconclusive = weak or mixed curves; inactive = no such curve, though single readings can be large; an effect the other way counts as inactive or inconclusive.

Assays:
[1] = qHTS assay to identify small molecule antagonists of the sonic hedgehog signaling (Shh) pathway (AID 1259369; calls by dose curve; also: nearly all actives have a fitted effect of over 45% in size; also: potency is read from the fitted curve at half-maximal effect)
Method in brief: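 Inhibition of Shh signalling is measured as reduced Gli1-response-element firefly luciferase output in an NIH/3T3-derived stable reporter clone stimulated with conditioned medium for 24hr.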

[2] = target: Estrogen receptor beta (Homo sapiens) (UniProt Q92731); experiment: qHTS assay to identify small molecule agonists of the estrogen receptor beta (ER-beta) signaling pathway (AID 1259377; active = well fitted activation curve with a large enough effect in the signal ratio in the repeat runs, not every such curve was filed as active; the % refers to the signal ratio)
Estrogen receptor beta (Homo sapiens), sequence (Q92731 whole entry, looked up): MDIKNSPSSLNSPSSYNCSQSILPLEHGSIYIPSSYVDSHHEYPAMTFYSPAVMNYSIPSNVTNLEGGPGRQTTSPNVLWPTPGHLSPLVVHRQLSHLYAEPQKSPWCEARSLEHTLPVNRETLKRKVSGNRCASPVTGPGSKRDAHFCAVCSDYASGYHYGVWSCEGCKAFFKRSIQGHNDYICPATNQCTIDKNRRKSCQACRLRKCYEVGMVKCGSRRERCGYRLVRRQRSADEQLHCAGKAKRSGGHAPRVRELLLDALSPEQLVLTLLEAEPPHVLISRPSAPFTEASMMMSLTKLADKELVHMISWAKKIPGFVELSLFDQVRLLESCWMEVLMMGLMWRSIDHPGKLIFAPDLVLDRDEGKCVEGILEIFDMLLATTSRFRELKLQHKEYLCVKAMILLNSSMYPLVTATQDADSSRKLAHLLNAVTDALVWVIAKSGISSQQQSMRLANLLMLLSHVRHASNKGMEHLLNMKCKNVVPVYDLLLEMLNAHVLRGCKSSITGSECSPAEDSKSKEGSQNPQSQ
Method in brief: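 A UAS-controlled beta-lactamase reporter in ER-beta-UAS-bla HEK293T cells reports receptor activation. Compounds act for 16 hr at 37C in 2% charcoal-stripped serum, and a FRET substrate is read by fluorescence after 2 hours.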

[3] = target: Estrogen receptor beta (Homo sapiens) (UniProt Q92731); experiment: qHTS assay to identify small molecule antagonists of the estrogen receptor beta (ER-beta) signaling pathway (AID 1259378; active = well fitted inhibition curve with a large enough effect in the signal ratio in the repeat runs, not every such curve was filed as active; the % refers to the signal ratio; also: potency is read from the fitted curve at half-maximal effect)
Method in brief: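 Antagonist mode: compounds added to beta-lactamase reporter HEK293T ER-beta-UAS cells stimulated with E2 (1nM final), 16 hr at 37C. LiveBLAzer B/G FRET substrate, 2 hours room temperature, fluorescence read-out.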

[4] = qHTS assay to identify small molecule agonists of the androgen receptor (AR) signaling pathway in the presence of an antagonist - cell viability counter screen (AID 1259379);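 also: MDA-kb2 human breast cancer cells carrying an MMTV luciferase reporter; series mostly up to about 92 µM; nearly all actives have a fitted effect of over 25% in size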
Method in brief: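 Fluorescence from CellTiter-Fluor, added after 15 hr and read 1 hr later, gave cell viability. Cells were MDA-kb2 exposed to compounds (15 concentrations) in the presence of 3.0uM nilutamide at 37C, 0% CO2.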

[5] = qHTS assay to identify small molecule agonists of the estrogen receptor beta (ER-beta) signaling pathway - cell viability counter screen (AID 1259380); also: nearly all actives have a fitted effect of over 30% in size
Method in brief: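 Same-well viability counter screen. Cells: ER-beta-UAS-bla HEK293T, plated 6 hr before compound, in 2% charcoal-stripped FBS. Compound exposure 16 hr, 37C; viability by CellTiter-Glo luminescence after 30 min at room temperature.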

[6] = qHTS assay to identify small molecule antagonists of the estrogen receptor beta (ER-beta) signaling pathway - cell viability counter screen (AID 1259382);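 also: HEK293T cells carrying ER-beta-UAS-bla reporter stimulated with estradiol; series mostly up to about 92 µM; nearly all actives have a fitted effect of over 55% in size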
Method in brief: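 Following a 6 hr plating period, HEK293T cells carrying a UAS-driven beta-lactamase reporter under ER-beta control received compounds and 1nM E2 (final). After 16 hr at 37C and 2 hr substrate loading, CellTiter-Glo luminescence indicated viability.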

[7] = target: Estrogen receptor (Homo sapiens) (UniProt P03372); experiment: qHTS assay to identify small molecule agonists of the estrogen receptor alpha (ER-alpha) signaling pathway in the presence of an antagonist (AID 1259383; calls by dose curve; also: top concentration of the series differs between compounds; nearly all actives have a fitted effect of over 15% in size)
Estrogen receptor (Homo sapiens), sequence (P03372 whole entry, looked up): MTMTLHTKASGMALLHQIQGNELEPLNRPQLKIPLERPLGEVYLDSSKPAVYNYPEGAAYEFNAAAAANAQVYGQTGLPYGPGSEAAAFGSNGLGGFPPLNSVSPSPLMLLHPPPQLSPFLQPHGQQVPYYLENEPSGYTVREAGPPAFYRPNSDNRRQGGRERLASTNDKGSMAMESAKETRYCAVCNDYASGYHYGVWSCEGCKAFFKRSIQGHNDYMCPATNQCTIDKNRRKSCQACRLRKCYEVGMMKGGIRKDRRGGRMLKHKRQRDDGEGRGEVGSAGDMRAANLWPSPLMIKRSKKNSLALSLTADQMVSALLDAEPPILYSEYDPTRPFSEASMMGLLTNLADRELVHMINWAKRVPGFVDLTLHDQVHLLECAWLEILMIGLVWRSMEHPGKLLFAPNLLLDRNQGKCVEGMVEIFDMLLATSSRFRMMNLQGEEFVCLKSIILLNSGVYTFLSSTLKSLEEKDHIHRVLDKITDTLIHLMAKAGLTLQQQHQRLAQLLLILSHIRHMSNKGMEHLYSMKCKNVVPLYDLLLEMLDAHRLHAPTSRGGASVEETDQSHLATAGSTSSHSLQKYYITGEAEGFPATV
Method in brief: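 Cells are hormone-deprived for 5 days (charcoal-stripped FBS, no phenol red), plated for 24hr, spiked with 10.0nM ICI-182,780, then dosed at 15 concentrations. After 22hr at 37C, ONE-Glo luminescence reports ERE-luciferase activity.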

[8] = target: Thyrotropin receptor (Homo sapiens) (UniProt P16473); experiment: qHTS assay to identify small molecule antagonists of the thyroid stimulating hormone receptor (TSHR) signaling pathway (AID 1259385; calls by dose curve; also: nearly all actives have a fitted effect of over 20% in size; also: potency is read from the fitted curve at half-maximal effect)
Thyrotropin receptor (Homo sapiens), sequence (P16473 whole entry, looked up): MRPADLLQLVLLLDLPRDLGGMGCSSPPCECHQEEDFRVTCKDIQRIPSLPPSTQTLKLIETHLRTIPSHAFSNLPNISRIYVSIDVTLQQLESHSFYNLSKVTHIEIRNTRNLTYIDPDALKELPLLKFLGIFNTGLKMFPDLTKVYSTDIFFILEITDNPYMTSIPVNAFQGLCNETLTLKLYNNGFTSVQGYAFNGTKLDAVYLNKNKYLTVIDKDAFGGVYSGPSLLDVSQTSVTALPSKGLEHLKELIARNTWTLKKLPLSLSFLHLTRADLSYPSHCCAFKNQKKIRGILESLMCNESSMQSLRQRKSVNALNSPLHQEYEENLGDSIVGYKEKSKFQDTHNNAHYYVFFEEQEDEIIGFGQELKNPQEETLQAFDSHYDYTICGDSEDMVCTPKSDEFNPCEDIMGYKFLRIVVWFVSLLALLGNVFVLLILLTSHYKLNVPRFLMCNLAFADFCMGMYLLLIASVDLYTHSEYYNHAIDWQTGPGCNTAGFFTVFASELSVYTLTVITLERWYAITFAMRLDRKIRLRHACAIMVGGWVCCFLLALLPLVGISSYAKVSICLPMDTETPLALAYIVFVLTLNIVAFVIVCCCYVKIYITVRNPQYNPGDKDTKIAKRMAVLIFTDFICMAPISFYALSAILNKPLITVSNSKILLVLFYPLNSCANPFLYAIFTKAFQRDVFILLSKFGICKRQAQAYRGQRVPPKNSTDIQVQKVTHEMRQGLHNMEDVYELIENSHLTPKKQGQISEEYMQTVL
Method in brief: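 Antagonist mode: compound-treated TSHR-expressing HEK293 cells were stimulated with 1.5 ng/mL TSH (final) in presence of Ro20-1724 for 30 min at RT. HTRF cAMP detection after 1 h; each compound tested at 15 concentrations, triplicate.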

[9] = qHTS assay to identify small molecule agonists of the estrogen receptor alpha (ER-alpha) signaling pathway in the presence of an antagonist - cell viability counter screen (AID 1259386);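 also: series mostly up to about 92 µM; cells exposed to compounds for 22 h at 37 °C before the viability read; nearly all actives have a fitted effect of over 30% in size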
Method in brief: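 Cells are starved of estrogens for 5 days in charcoal-stripped serum, seeded for 24hr and co-treated with ICI-182,780 (10.0nM final) and test compounds. After 22hr at 37C, viability is read as CellTiter-Fluor fluorescence.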

[10] = target: Progesterone receptor (Homo sapiens) (UniProt P06401); experiment: qHTS assay to identify small molecule agonists of the progesterone receptor (PR) signaling pathway (AID 1346784; calls by dose curve; also: nearly all actives have a fitted effect of over 30% in size)
Progesterone receptor (Homo sapiens), sequence (P06401 whole entry, looked up): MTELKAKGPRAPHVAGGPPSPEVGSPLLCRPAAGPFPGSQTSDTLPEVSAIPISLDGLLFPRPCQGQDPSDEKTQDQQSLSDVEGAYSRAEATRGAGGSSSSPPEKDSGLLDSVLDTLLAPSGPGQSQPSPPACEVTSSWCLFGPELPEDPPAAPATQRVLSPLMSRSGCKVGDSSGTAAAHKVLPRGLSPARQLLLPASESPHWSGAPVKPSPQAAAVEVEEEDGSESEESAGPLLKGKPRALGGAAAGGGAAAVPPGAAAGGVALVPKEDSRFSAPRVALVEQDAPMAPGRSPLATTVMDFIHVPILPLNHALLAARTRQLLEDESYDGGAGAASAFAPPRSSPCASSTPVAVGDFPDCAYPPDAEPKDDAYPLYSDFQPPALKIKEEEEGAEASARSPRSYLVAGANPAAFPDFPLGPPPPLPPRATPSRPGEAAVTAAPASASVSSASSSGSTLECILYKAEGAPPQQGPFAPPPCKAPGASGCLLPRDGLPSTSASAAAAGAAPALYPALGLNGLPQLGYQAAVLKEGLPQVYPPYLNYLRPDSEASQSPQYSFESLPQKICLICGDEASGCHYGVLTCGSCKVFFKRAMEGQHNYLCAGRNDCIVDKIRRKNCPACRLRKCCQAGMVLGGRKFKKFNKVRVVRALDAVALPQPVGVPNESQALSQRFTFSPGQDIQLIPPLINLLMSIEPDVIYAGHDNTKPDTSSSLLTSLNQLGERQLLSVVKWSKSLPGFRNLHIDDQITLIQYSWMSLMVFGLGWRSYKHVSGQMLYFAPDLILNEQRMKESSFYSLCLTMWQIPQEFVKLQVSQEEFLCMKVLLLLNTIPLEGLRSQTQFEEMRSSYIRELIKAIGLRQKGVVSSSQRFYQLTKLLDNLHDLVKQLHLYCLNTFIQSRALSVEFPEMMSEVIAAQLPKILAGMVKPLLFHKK
Method in brief: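 Agonist mode, quantitative HTS format in a HEK 293T line expressing a UAS-controlled beta-lactamase reporter; 16 hr compound exposure at 37C in 2% charcoal-stripped FBS, then LiveBLAzer B/G FRET fluorescence.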

[11] = target: Progesterone receptor (Homo sapiens) (UniProt P06401); experiment: qHTS assay to identify small molecule antagonists of the progesterone receptor (PR) signaling pathway (AID 1346795; active = well fitted inhibition curve with a large enough effect in the signal ratio in the repeat runs, not every such curve was filed as active; the % refers to the signal ratio)
Method in brief: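 HEK293T PR-UAS-bla reporter cells in charcoal-stripped serum (2%) received compound after a 6 hr settling period, followed by R5020 agonist at 1 nM final; 16 hr incubation preceded the FRET substrate step and fluorescence measurement.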

[12] = qHTS assay to identify small molecule antagonists of the progesterone receptor (PR) signaling pathway - cell viability counter screen (AID 1346798); also: series mostly up to about 92 µM; nearly all actives have a fitted effect of over 50% in size
Method in brief: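 Same-well multiplex: after 16 hr at 37C with compound and R5020 stimulation, HEK293T cells carrying a UAS-bla reporter received LiveBLAzer substrate (2 hr RT), then CellTiter-Glo (30 min RT) for luminescent viability.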

[13] = qHTS assay to identify small molecule agonists of the progesterone receptor (PR) signaling pathway - cell viability counter screen (AID 1346799; calls by dose curve; also: nearly all actives have a fitted effect of over 45% in size)
Method in brief: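 Counter screen for cytotoxicity: compound-treated PR-UAS-bla HEK293T cells (16 hr, 37C, 5% CO2) were assayed with CellTiter-Glo, luminescence measured after 30 min at room temperature.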

[14] = qHTS assay to identify small molecule agonists of the TGF-beta/Smad signaling pathway - cell viability counter screen (AID 1346829); also: top concentration of the series differs between compounds; nearly all actives have a fitted effect of over 45% in size
Method in brief: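 In parallel with the Smad reporter read, viability of HEK 293T cells stably carrying SBE-bla is quantified by ATP luminescence following 5 hr compound treatment.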

[15] = qHTS assay to identify small molecule agonists of the TGF-beta/Smad signaling pathway (AID 1346859; active = well fitted activation curve with a large enough effect in the signal ratio in the repeat runs, not every such curve was filed as active; the % refers to the signal ratio; also: series mostly up to about 77 µM)
Method in brief: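 Smad-responsive beta-lactamase reporter cells (HEK 293T) received compounds from DMSO stocks after overnight attachment, were incubated 5 hr, then treated 2 hr with FRET substrate before dual-emission fluorescence measurement (405 nm excitation).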

[16] = target: Thyrotropin-releasing hormone receptor (Homo sapiens) (UniProt P34981); experiment: qHTS assay to identify small molecule antagonists of the thyrotropin-releasing hormone receptor (TRHR) signaling pathway (AID 1346877; active = well fitted inhibition curve with a large enough effect in the repeat runs, not every such curve was filed as active; also: series mostly up to about 51 µM)
Thyrotropin-releasing hormone receptor (Homo sapiens), sequence (P34981 whole entry, looked up): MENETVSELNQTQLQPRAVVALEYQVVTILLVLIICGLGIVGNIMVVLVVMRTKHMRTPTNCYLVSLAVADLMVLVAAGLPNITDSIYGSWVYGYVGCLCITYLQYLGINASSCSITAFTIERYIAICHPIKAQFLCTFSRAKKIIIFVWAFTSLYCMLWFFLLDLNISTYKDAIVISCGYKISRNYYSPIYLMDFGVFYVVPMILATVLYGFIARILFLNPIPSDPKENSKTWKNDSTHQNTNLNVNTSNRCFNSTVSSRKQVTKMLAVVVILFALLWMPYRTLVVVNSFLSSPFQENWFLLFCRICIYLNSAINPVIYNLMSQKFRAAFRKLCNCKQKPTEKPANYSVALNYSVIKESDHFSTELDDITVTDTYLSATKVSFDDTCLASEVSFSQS
Method in brief: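 Cells (TRHR-HEK293) are plated and kept 18 h at 37 °C/5% CO2. A calcium-sensitive dye is added for 2 h, compound follows for 5 min at room temperature, and TRH is then given at 1 nM final.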

[17] = target: Thyrotropin-releasing hormone receptor (Homo sapiens) (UniProt P34981); experiment: qHTS assay to identify small molecule agonists of the thyrotropin-releasing hormone receptor (TRHR) signaling pathway (AID 1346891; calls by dose curve;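 also: HEK293 cells expressing TRHR with calcium dye readout; series mostly up to about 58 µM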)
Method in brief: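 Agonist-mode calcium mobilisation screen: TRHR-transfected HEK293 cells cultured overnight (18 h), dye-loaded for 2 h at 37 °C, exposed to compounds, and monitored by fluorescence for 3 min.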

[18] = target: Androgen receptor (Homo sapiens) (UniProt P10275); experiment: qHTS assay to identify small molecule agonists of the androgen receptor (AR) signaling pathway in the presence of an antagonist (AID 1259381; calls by dose curve; also: nearly all actives have a fitted effect of over 15% in size)
Androgen receptor (Homo sapiens), sequence (P10275 whole entry, looked up): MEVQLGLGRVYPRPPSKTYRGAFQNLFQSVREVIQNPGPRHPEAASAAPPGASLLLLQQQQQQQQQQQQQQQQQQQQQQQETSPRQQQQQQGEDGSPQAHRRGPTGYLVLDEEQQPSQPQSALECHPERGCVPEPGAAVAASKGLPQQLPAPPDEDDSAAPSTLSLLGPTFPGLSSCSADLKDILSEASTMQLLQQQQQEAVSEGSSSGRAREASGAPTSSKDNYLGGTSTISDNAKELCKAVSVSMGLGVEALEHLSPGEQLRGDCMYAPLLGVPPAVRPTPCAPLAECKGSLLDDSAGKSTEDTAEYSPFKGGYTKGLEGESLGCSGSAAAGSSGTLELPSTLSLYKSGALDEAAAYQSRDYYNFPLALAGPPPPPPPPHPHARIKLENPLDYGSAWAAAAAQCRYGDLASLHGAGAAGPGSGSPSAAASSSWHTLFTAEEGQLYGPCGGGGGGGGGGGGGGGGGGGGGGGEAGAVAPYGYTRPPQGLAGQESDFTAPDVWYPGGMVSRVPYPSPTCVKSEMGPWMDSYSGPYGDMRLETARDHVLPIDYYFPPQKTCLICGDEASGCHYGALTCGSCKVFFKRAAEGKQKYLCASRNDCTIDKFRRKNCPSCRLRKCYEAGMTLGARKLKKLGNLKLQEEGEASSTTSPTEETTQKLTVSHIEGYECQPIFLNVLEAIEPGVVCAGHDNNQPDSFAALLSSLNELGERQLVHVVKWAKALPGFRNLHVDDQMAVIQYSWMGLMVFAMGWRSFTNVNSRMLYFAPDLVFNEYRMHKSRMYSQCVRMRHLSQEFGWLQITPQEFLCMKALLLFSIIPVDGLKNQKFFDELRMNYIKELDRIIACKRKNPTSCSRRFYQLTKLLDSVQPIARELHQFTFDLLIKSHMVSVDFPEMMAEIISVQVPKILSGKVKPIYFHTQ
Method in brief: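 Cells are MDA-kb2 (human breast carcinoma, MMTV-luc, AR/GR responsive). Nilutamide is present at 3.0uM final throughout; compounds are added at 15 concentrations and incubated 16hr at 37C before ONE-Glo luminescence detection.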

[19] = qHTS assay to identify small molecule antagonists of the TGF-beta/Smad signaling pathway - cell viability counter screen (AID 1346824); also: nearly all actives have a fitted effect of over 50% in size
Method in brief: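 Cytotoxicity counter-screen run in the same wells as the beta-lactamase Smad reporter read: CellTiter-Glo luminescence after 30 min at room temperature. HEK 293T SBE-bla cells had 5 hr compound exposure at 37 C with TGF-beta1 (0.25 ng/mL stock).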

[20] = qHTS assay to identify small molecule agonists or antagonists of the thyroid stimulating hormone receptor (TSHR) signaling pathway - wild type cell line counter screen (AID 1259384; calls by dose curve)
Method in brief: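 Counter screen in untransfected Hek293: compounds (15-point titration, triplicate) plus phosphodiesterase inhibitor Ro20-1724 added after 18 h plating; 30 min RT. Intracellular cAMP via competitive d2/cryptate immunoassay, 1 h incubation.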

Measured: Potency

N#Cc1cccnc1
not listed: [18] | [19] | [20]
inactive: all other assays above

O=C1CCCO1
not listed: [7] | [20]
inactive: all other assays above

CC1(C)C(C(=O)OC(C#N)c2cccc(Oc3ccccc3)c2)C1(C)C (configuration not stated)
active: [1] 13.8 µM | [3] 48.9 µM | [8] 61.6 µM
not listed: [11] | [13] | [18]
inactive: all other assays above

CCOS(=O)(=O)OCC
not listed: [11] | [12] | [18]
inactive: all other assays above

C=CC(Cl)CCl (configuration not stated)
not listed: [7] | [11] | [19] | [20]
inactive: all other assays above

S=c1[nH]c2ccccc2[nH]1
not listed: [7] | [11] | [12] | [17] | [19]
inactive: all other assays above

Clc1cccc(C(Cl)(Cl)Cl)n1
not listed: [12] | [16] | [17] | [19]
inactive: all other assays above

O=C(O)CF
not listed: [11] | [17] | [18] | [19]
inactive: all other assays above

CC1=C(C(=O)Nc2ccccc2)SCCO1
not listed: [11] | [17]
inactive: all other assays above

CNC(=O)CSP(=S)(OC)OC
14.1 µM (active) and inactive: [1]
not listed: [11] | [17] | [18] | [19] | [20]
inactive: all other assays above

CC(C)COC(=O)c1ccccc1C(=O)OCC(C)C
not listed: [18] | [19] | [20]
inactive: all other assays above

CC(C)CON=O
not listed: [16] | [17] | [18] | [19]
inactive: all other assays above

O=[N+]([O-])/N=C1\NCCN1Cc1ccc(Cl)nc1
not listed: [17]
inactive: all other assays above

CCCCCCCCCCCCCl
not listed: [11] | [17] | [18] | [20]
inactive: all other assays above

COc1ccc(O)c(C(C)(C)C)c1
not listed: [10] | [16] | [17] | [18] | [19] | [20]
inactive: all other assays above
